Screening results deposited in PubChem by National Center for Advancing Translational Sciences (NCATS).
JMJD2A Tudor inh: inhibitors of human JMJD2A Tudor domain | Potency, µM (series often up to 114 µM), without a hit: top-dose activity change, negative = inhibition, most hits filed as inhibitors | AID 504339 | O75164 | 390,000 compounds, 4.4% hits | AlphaScreen JMJD2A-Tudor / H3K4me3 peptide binding; further: on the % scale 0 is the no-effect control and ±100 the full control effect; nearly all actives have a fitted effect of over 50% in size
Target sequence (O75164 whole entry, looked up, the tested form may be a part): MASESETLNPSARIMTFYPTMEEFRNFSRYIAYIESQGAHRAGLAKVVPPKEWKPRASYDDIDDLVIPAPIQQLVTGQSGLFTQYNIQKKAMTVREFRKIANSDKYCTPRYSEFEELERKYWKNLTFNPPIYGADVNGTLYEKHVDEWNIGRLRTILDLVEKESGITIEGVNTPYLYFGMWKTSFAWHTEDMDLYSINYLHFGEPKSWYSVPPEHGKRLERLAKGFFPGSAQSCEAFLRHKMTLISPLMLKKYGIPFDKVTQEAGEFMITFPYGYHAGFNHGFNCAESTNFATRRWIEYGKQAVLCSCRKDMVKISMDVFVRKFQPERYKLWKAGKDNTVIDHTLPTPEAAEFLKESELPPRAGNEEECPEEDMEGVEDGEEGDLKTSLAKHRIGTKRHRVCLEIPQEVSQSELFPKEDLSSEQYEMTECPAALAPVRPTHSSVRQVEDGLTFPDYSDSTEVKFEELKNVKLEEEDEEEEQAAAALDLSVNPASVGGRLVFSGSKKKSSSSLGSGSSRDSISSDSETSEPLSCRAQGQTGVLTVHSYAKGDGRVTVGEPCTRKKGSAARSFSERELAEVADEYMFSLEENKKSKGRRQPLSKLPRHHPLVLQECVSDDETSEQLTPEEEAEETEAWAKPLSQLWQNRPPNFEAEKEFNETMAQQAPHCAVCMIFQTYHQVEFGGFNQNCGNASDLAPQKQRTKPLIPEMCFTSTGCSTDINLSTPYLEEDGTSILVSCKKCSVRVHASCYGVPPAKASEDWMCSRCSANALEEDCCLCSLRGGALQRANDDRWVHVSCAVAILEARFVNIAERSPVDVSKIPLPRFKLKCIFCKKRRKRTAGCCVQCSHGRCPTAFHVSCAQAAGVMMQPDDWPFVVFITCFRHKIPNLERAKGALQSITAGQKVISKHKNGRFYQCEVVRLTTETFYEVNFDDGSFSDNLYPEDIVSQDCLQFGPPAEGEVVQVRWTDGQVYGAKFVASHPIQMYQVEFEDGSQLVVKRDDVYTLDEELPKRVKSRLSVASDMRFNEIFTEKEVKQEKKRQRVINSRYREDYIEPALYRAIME
G9a block: blocks human histone lysine methyltransferase G9a. Q96KQ7. G9a H3K9 monomethylation, AlphaScreen, 2 h. Potency, µM (series often up to 102 µM), without a hit: at the top dose activity, negative = inhibition, actives largely listed as inhibitors. 350,000 compounds, 8.8% hits; further: on the % scale 0 is the no-effect control and ±100 the full control effect; nearly all actives have a fitted effect of over 75% in size
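Signal arises when biotinylated H3K9 peptide, once monomethylated, bridges streptavidin donor and antibody-captured acceptor beads. Enzyme at 20 nM was preincubated 15 min with test compounds; peptide 500 nM and SAM 20 uM then reacted for 2 h.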
HP1b binding inh: HP1-beta chromodomain-methylated histone interaction inhibition | P83916 | AlphaScreen HP1-beta / biotin-H3K9me3 peptide binding | Potency, µM (top dose mostly 114 µM), for inactives: at the highest dose activity change, negative = inhibition, usual class: inhibitors | 390,000 compounds, 0.56% hits | AID 540317; further: nearly all actives have a fitted effect of over 70% in size
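AlphaScreen: HP1-beta (50 nM) preformed 30 min with biotin-H3(1-18)K9me3 peptide (50 nM) in PBS pH 7.4, 0.01% Tween-20. Compound added for 30 min at RT, then streptavidin donor/nickel chelate acceptor beads (10 ug/mL) for 30 min.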
BAZ2B block: inhibitors of human BAZ2B bromodomain. Q9UIF8. AlphaScreen BAZ2B-H3K14Ac peptide displacement. Potency, µM (titrated, usually from 114 µM), for the others: top-dose activity change, negative = inhibition, usual class: inhibitors. 360,000 compounds, 4.4% hits; further: on the % scale 0 is the no-effect control and ±100 the full control effect; nearly all actives have a fitted effect of over 60% in size
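In this displacement format the biotinylated H3(5-23) peptide acetylated at Lys14 serves as ligand at 50 nM, with BAZ2B at 50 nM in PBS pH 7.4 containing 0.01% Tween-20. Donor and acceptor beads are 10 ug/mL final.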
Sfp PPTase inh: Sfp phosphopantetheinyl transferase inhibition. 310,000 compounds, 3.5% hits. Biochemical Sfp PPTase activity, qHTS. AID 1490. Q9F4F7. Potency, µM, for the others: largest response in the series, negative = inhibition, usual class: inhibitors;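 further: the enzyme is Sfp with the accession as filed and its product quenches rhodamine fluorescence; 0% = enzyme reaction without inhibitor and -100% = no enzyme wells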
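Buffer: 50 mM Hepes-Na pH 7.6, 10 mM MgCl2, 0.01% Nonidet P-40, 0.01% BSA. Enzyme 15 nM, pre-exposed to compound 15 min; substrates then added and fluorescence change tracked over 30 min.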
The depositor's hits bear a star; u = inconclusive; x = not tested or not shown; [ ] = remark or other dose. Shown are actives, neighbours in structure and some others; about 12% of the full set was active somewhere. The call rests on the fitted dose curve; in most records, active means well fitted curve in the direction sought with a large enough effect; inconclusive means small, poorly fitted or top-dose-only effect, or another doubt; inactive means no such curve, though single readings can be large; an effect the other way counts as inactive or inconclusive. Potency means the concentration at half of the fitted maximal effect.

SMILES	JMJD2A Tudor inh	G9a block	HP1b binding inh	BAZ2B block	Sfp PPTase inh
COc1cccc(C(=O)NNC(=O)c2cccnc2)c1	-15.7%	5.6%[12.7 µM]	22.8%	4.7%	26.7%
C=CCNCCOCCOc1ccc(C)cc1[N+](=O)[O-]	3.16µM*	22.4µM*	-20.3%	u	-7.9%
O=C(c1ccc(Cl)cc1)C1C2C(=O)N(c3ccccc3)C(=O)C2C2CCCN21 (stereo not drawn)	-13.7%[11.4 µM]	8.91µM*	65.4%	u	-24.0%
Cn1cccc1/C=C1\CCc2ccccc2C1=O	44.7µM*	u	u	39.8µM*	3.6%
Cc1cccc(NC(=O)/C(C#N)=C/c2ccc(F)cc2)n1	-8.1%	17.1%	24.2%	-12.6%	3.3%
O=C(Cc1ccc([N+](=O)[O-])cc1)N/N=C/c1cccs1	-14.4%	133.9%	41.3%	8.1%	11.5%
COc1ccc(CCNc2oc(COc3cccc(C)c3)nc2C#N)cc1OC	u	14.1µM*	u	u	x
CSCc1ccc(C(=O)Nc2cccc(C)c2C)cc1	-18.4%	30.0%[59 µM]	-0.3%	-6.1%	-9.2%
COc1cc(CNCc2ccco2)cc(OC)c1O	-6.2%	70.8µM*	34.7%	-4.4%	7.6%
Nc1csnc1C(=O)O	20µM*	31.6µM*	14.2%	u	-2.6%
Cn1c(N)c(C(=O)COC(=O)c2cc(-c3ccccc3)nc3ccccc23)c(=O)n(Cc2ccccc2)c1=O	-32.6%	u	8.9%	-9.9%	3.5%
COc1ccc(OC)c2sc(NC(=O)C(C)C)nc12	-13.9%	-41.8%[59 µM]	14.2%	-8.6%	-20.5%
O=C(Cn1ncc2c3ccccc3n(Cc3ccc(F)cc3)c2c1=O)NCc1ccccn1	-15.8%	12.1%[59 µM]	40.3%	4.9%	x
O=C(CN1CCCCCC1)Nc1ccccc1	8.91µM*	3.98µM*	u	50.1µM*	u
Fc1ccc2[nH]c3c(NCc4ccco4)ncnc3c2c1	-32.6%	x	-19.6%	x	x
COc1cccc(C(=O)Nc2nc3c(s2)CCCC3)c1	u	10µM*	-13.4%	u	x
COCCOC(=O)c1[nH]c2c(c1C)C(=O)CC(c1ccccc1)C2 (stereo not drawn)	-13.6%	-7.3%[59 µM]	14.6%	2.6%	14.8%
Cc1nn(-c2ccccn2)c2nc(-c3cccs3)cc(C(=O)NCc3ccco3)c12	u	44.7µM*	22.4%	-10.9%	u
CS(=O)(=O)N1CCN(S(=O)(=O)c2ccccc2[N+](=O)[O-])CC1	-6.0%[11.4 µM]	0.2%	-4.5%	-14.4%	11.2%
COc1ccc(-n2nc3ccc(NC(=O)c4ccc(-c5cc(Cl)ccc5Cl)o4)cc3n2)cc1	-4.9%	u	36.1%	5.1%	x
CC(O)(CS(=O)(=O)Cc1ccccc1)c1ccc(Cl)cc1 (stereo not drawn)	2.3%	-30.9%	35.2%	-30.5%	1.0%
N#CC(C#N)=c1ccc2c(c1)N1C3=C(CCCC3)CC3CCCCC31N=2 (stereo not drawn)	44.7µM*	2.24µM*	u	1.78µM*	23.1%
CCN1CCCC1CNS(=O)(=O)c1ccc(F)c(Cl)c1 (stereo not drawn)	-4.9%	13.5%	2.1%	2.4%	-0.5%
CCOC(=O)c1ccc2c(c1)[C@@H]1C=CC[C@@H]1[C@H](c1cccc(OC)c1OC)N2	-19.0%	-32.2%[59 µM]	10.6%	-8.7%	x
COc1ccc(C2CC(=O)c3cnc(NC(=O)c4ccco4)nc3C2)cc1 (stereo not drawn)	-25.0%	20.8%	16.3%	-27.8%	9.4%
SMILES	JMJD2A Tudor inh	G9a block	HP1b binding inh	BAZ2B block	Sfp PPTase inh
Cc1ccc(CNC(=O)C2CCN(c3ncnc4c3nc3n4CCCCC3)CC2)cc1	3.3%	5.1%[59 µM]	29.0%	6.4%	x
CCCCn1cc(S(=O)(=O)c2ccc(OC)cc2)c(=O)c2cc(F)c(F)cc21	-11.6%	7.1%[59 µM]	16.8%	-3.4%	x
COc1ccc(/C=C2\SC(=S)N(CCCC(=O)N3CCCCC3CCO)C2=O)cc1 (stereo not drawn)	35.5µM*	-4.1%[0.0925 µM]	-24.4%	7.94µM*	-10.6%
O=Cc1ccc(-c2ccc([N+](=O)[O-])cc2Cl)o1	u	35.5µM*	-14.9%	u	-26.6%
C#CCOc1ccc(/C=C2/C(=O)N(c3cccc(C(=O)O)c3)N=C2C)cc1OC	u	x	-10.8%	-36.9%	u
COc1ccccc1/C=C/C=N/N1CCN(Cc2ccccc2)CC1	-17.4%	11.2µM*	13.7%	31.6µM*	-17.9%
Cn1c(=O)cc(OCC(=O)NCCCN2CCN(c3cccc(Cl)c3)CC2)c2ccccc21	-35.2%	50.1µM*	16.6%	-29.5%	-7.4%
CCCOc1ccc(S(=O)(=O)N2CCOCC2)cc1[N+](=O)[O-]	89.1µM*	0.1%[59 µM]	-7.2%	-15.2%	17.2%
O=C(c1cc2cc(Cl)ccc2[nH]1)N1CCc2ccccc2C1	24.9%	50.1µM*	59.7%	-18.0%[57.1 µM]	0.6%
Cc1ccc(CNS(=O)(=O)c2ccc(C(F)(F)F)cc2)n1C	-27.2%	44.7µM*	23.1%	u	14.1%
N#Cc1ccc(C(=O)OCc2cccc(S(=O)(=O)N3CCOCC3)c2)cc1	u	14.1µM*	27.7%	1.1%	x
Cc1c(O)ccc2c(CC(=O)N[C@@H](Cc3ccc(O)cc3)C(=O)O)cc(=O)oc12	-6.8%	2.2%[2.33 µM]	21.1%	-12.1%	1.6%
N#Cc1c(-c2ccccc2)nc(-c2ccccc2)[nH]c1=O	-20.1%	-22.5%	37.9%	-34.3%	20.2%
CS(=O)(=O)N1CCN(Cc2cc(=O)n3ccsc3n2)CC1	-8.3%	x	46.5%	-1.5%	-1.8%
COc1ccccc1-c1nnc2n1N=C(c1ccc(O)c(O)c1)CS2	u	u	-1.9%	50.1µM*	-19.8%
